Bioassay records: PubChem, several laboratories
Rows were chosen to be rich in hits. Some 3.7% of all compounds tested hit in one or more screens of this group.
Autofluor counter – compound fluorescence in toxin protease inhibitor counterscreen; compound autofluorescence counterscreen, microsphere flow cytometry; stronger effect = higher value; fluorescence intensity (test concentration not listed); actives 3.1% (n = 360,000); AID 624483; in the data active = fluorescence intensity above about 16000
BoNT F protease – BoNT/F light chain protease inhibitors, primary screen, biochemical, flow cytometry, MLPCN library | Botulinum neurotoxin type F light chain protease (Clostridium botulinum) | Multiplex microsphere protease cleavage assay | inhibition, % at 10 µM | actives 0.22% (n = 360,000) | AID 588497, 2011; in the data active = inhibition above about 35%, passing the limit was not always enough; also: plate controls were buffer without enzyme for full effect and enzyme alone for no effect
BoNT A protease – BoNT/A light chain protease inhibitors, primary screen, biochemical, flow cytometry, MLPCN library; Botulinum neurotoxin type A light chain protease (Clostridium botulinum A str. ATCC 3502); multiplex microsphere protease substrate cleavage; inhibition, % at 10 µM; actives 0.17% (n = 360,000); AID 588499, 2011; also: plate controls were buffer without enzyme for full effect and enzyme alone for no effect
Anthrax LF prot – Bacillus anthracis LF protease inhibitors, primary screen, biochemical, multiplex microsphere, MLPCN library. multiplex microsphere protease cleavage assay. actives 0.12% (n = 360,000). Lethal factor (Bacillus anthracis), P15917. inhibition, % at 10 µM; also: plate controls were buffer without enzyme for full effect and enzyme alone for no effect
MazEF act – activators of E. coli MazEF toxin-antitoxin RNase, primary screen, biochemical, fluorescence, uHTS; AID 504720, 2011; FAM/BHQ RNA-DNA oligo cleavage fluorescence, 5 h; actives 0.32% (n = 350,000); activation, % at 20 µM; Endoribonuclease toxin MazF (Escherichia coli (strain K12)), P0AE70; in the data active = activation above about 50%
Target sequence (P0AE70 whole entry, looked up): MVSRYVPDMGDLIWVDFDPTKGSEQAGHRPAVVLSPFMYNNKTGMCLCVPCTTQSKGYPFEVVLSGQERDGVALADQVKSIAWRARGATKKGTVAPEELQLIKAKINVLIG
BoNT-A LC CP1 – BoNT/A light chain protease inhibitors, confirmation, biochemical, flow cytometry, cherry pick 1; AID 602139, 2011; inhibition, % at 10 µM; multiplex microsphere protease assay; shares compounds with BoNT F protease; actives 3% (n = 720); in the data active = inhibition above about 32%
BoNTF LC inh 1 – BoNT/F light chain protease inhibitors, confirmation, biochemical, flow cytometry, cherry pick 1; shares compounds with BoNT F protease; multiplex microsphere protease cleavage assay; inhibition, % at 10 µM; 720 tested, under 10 active; AID 602140, 2011; call rule not given here
Anthrax LF CP1 – Bacillus anthracis LF protease inhibitors, confirmation, biochemical, multiplex microsphere, cherry pick 1 | shares compounds with BoNT F protease | multiplex microsphere protease cleavage assay | 720 tested, under 10 active | inhibition, % at 10 µM; call rule not given here
An asterisk follows results filed as active; i = inactive; ? = inconclusive; . = no result given. Rule as the data show it, unless noted: active = inhibition above about 30%; inconclusive = no clear call, values can overlap the other calls; inactive = below that.

SMILES	Autofluor counter	BoNT F protease	BoNT A protease	Anthrax LF prot	MazEF act	BoNT-A LC CP1	BoNTF LC inh 1	Anthrax LF CP1
O=C(CSc1nc2ncccc2[nH]1)Nc1c(F)cc(F)cc1Br	5327	-0.6	0.2	-1.6	2.4	.	.	.
C[C@]1(OC(=O)/C=C/c2ccccc2)C[C@@H](O)[C@]2(O)C=CO[C@@H](O[C@@H]3O[C@H](CO)[C@@H](O)[C@H](O)[C@H]3O)[C@@H]21	6273	-0.7	-0.2	-2.7	7.4	.	.	.
COc1ccccc1NC(=O)CSc1nnc(-c2ccco2)n1N	4144	6.8	1.0	-1.9	2.0	.	.	.
Cc1ccc(S(=O)(=O)NC(=O)C2(C)CCN2C(=O)CC2CCCCC2)nc1 (centres undefined)	3946	7.9	-0.3	2.3	.	.	.	.
O=C(OCc1ccccc1)N1CCC2CC1c1cc(N3CCCCC3)ccc12 (centres undefined)	3596	-5.0	-1.2	-12.8	0.8	.	.	.
CCC(CC)C(=O)NCc1ccc2c(c1)cc(C)n2C	3772	-37.0	32.0*	-1.3	0.3	1.7	-4.6	-1.9
CC1=CC(C)(C)N=C(Nc2nc(C)c3cc(C)cc(C)c3n2)N1	6348	0.7	0.1	-3.4	-6.5	.	.	.
CC1CCCC(N2CCN(C(=O)c3ccccc3F)CC2)C1 (centres undefined)	3001	?	1.4	37.8*	2.7	-0.6	-5.2	2.2
CC(=O)Nc1cc(C(N)=O)c(Cl)cc1Cl	?	i	?	-240.5	0.0	.	.	.
CCN(CCCNC(=O)CN1C(=O)COc2ccccc21)c1ccccc1	5098	20.8	30.5*	34.8*	-1.4	0.7	-3.1	-4.2
Cc1nc2ccc([N+](=O)[O-])cc2c(=O)n1Cc1cccc(F)c1	7839	85.3*	4.4	60.4*	5.5	-3.4	-11.3	-0.1
Cc1cc(C)n2nc(C(=O)Nc3c(C)nn(Cc4ccc(F)cc4)c3C)cc2n1	4003	4.3	-0.9	-2.8	-4.1	-1.7	1.6	0.8
COc1ccc(OCC(=O)Nc2ccccc2OC)cc1	8411	-13.5	-1.7	-3.5	-20.9	.	.	.
COc1ccccc1CN1CCSCC1	10448	70.8*	12.0	13.9	-11.9	-1.5	-13.2	-3.5
O=C(N[C@H]1C/C=C\C[C@H](CC(=O)N(CCO)Cc2ccccc2)C(=O)NC[C@H](c2ccccc2)OC1=O)OCC1c2ccccc2-c2ccccc21	3766	-8.1	0.3	-8.4	-1.7	.	.	.
CCOC(=O)C1CCN(C(=O)c2ccc3nc(-c4ccc(OC)cc4)c(-c4ccc(OC)cc4)nc3c2)CC1	5131	19.5	29.8*	10.9	3.2	12.4	-2.1	3.2
CCCNC(=O)C1(C)CCCN(C(=O)c2ccc3sccc3c2)C1 (centres undefined)	4144	-5.5	-0.7	-4.5	.	.	.	.
COc1cc(SC)ccc1C(=O)NCCN1CCOCC1	4147	?	3.7	37.1*	5.7	-1.0	-1.7	-4.3
CCC(C)NC(=O)c1cn(-c2cccc(OC)c2)c(=O)c2ccccc12 (centres undefined)	3624	22.4	3.1	20.5	9.1	.	.	.
CCOC(=O)C1CCN(C(=O)Nc2ccc(OCc3ccccc3)cc2)CC1	3889	?	-4.4	30.8*	0.6	0.3	0.2	-3.9
CCOC(=O)CCCCC(=O)c1[nH]c(=O)[nH]c1CSc1nc(C)cc(=O)[nH]1	6552	47.3*	7.6	3.9	-9.3	1.2	4.4	-1.9
COc1ccc(NC(=O)CSc2nc(N)c3cc4c(nc3n2)CC(C)(C)OC4)cc1	4147	47.3*	4.2	11.4	-18.4	-0.1	3.1	1.7
Cc1cccc(NC(=O)COc2ccc3c(c2)CCC3)n1	4094	13.0	4.3	-4.9	0.1	.	.	.
CCOC(=O)C1CCCN(C(=O)c2ccc(OC)cc2)CC1 (centres undefined)	3909	-5.5	-0.3	-3.8	.	.	.	.
CCOc1ccc(OCCOCCNCCOC)cc1	2724	41.3*	3.5	1.0	-0.9	-0.2	5.0	-2.1
O=C(c1cc(S(=O)(=O)N2CCCC2)c(Cl)cc1Cl)N1CCCC1	2956	-1.0	1.0	-3.7	4.0	.	.	.
CC(C)N(C)Cc1cn(C)nc1-c1ccc(Oc2ccccc2)cc1	3249	35.5*	-2.3	0.0	13.5	-0.4	-6.5	1.3
